Sampled rows, rich in hits. Any-hit rate of the full collection: about 1.1%.
S1P2 blocker – blocks the human S1P2 receptor | O95136 | cell-based S1P2 antagonist assay, inhibition at 5 uM | inhibition, % at 5 µM | hit rate 0.21% among 97,000 | AID 736; in the data active = inhibition above about 45%;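 also: CRE beta-lactamase reporter cells expressing human S1P2 stimulated with S1P; 0% = agonist at EC80 alone and 100% = agonist plus reference antagonist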
Target sequence (O95136 whole entry, looked up): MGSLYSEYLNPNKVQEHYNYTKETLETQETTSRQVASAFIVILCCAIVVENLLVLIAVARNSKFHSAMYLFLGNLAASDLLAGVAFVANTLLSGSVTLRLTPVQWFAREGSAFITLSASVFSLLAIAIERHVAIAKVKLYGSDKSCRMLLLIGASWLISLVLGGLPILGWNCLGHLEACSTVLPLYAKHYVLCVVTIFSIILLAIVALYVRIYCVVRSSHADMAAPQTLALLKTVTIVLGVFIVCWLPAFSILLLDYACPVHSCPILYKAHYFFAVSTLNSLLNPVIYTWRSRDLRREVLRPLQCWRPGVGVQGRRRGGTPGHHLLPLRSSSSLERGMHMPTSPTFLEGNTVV
GALR2 agonist – GALR2 (human) receptor agonism | activation, % (concentration not given with the values) | GALR2-expressing cells, agonist activation read-out | O43603 | hit rate 0.48% among 140,000 | AID 803; in the data active = activation above about 5%, passing the limit was not always enough;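 also: 0% = vehicle buffer wells and 100% = reference agonist at full effect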
GALR2 blocker – blocks the human galanin receptor 2 | O43603 | GALR2-expressing cells, antagonist mode | inhibition, % at 4 µM | hit rate 0.39% among 140,000; in the data active = inhibition above about 27%;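 also: cells stimulated with galanin 1-16 at roughly its EC80; 0% = agonist challenge control and 100% = basal control without agonist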
S1P2 agonist – activates the human S1P2 receptor; O95136; S1P2-expressing cell line, agonist reporter read-out; activation, % at 4.5 µM; hit rate 0.46% among 97,000; AID 729; in the data active = activation above about 16%;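 also: 0% = vehicle low control and 100% = maximal reference agonist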
* marks the source's active call; other numbers are inactive results; i = inactive; · = no result given.

SMILES	S1P2 blocker	GALR2 agonist	GALR2 blocker	S1P2 agonist
CC(C)Cn1c(N)c(C(=O)CSc2ccc3c(c2)OCCO3)c(=O)n(C)c1=O	54*	-2	11	-3
CC(C)Cn1c(N)c(C(=O)COC(=O)c2ccc3ccccc3n2)c(=O)n(C)c1=O	-22	-2	12	22*
CCCCOc1ncnc2c1[nH]c1ccc(OCC)cc12	-8	-4	15	-4
C=CCSc1cc(C)nc2c(-c3ccc(Cl)cc3)c(C)nn12	-35	0	-9	23*
CCC(C)NC(=O)c1ccccc1NS(=O)(=O)c1ccc(OC)c(OC)c1 (stereo unspecified)	4	-2	-10	-2
O=C1C2C3C=CC(CO)(O3)C2C(=O)N1c1ccccc1-c1ccccc1 (stereo unspecified)	·	-1	76*	·
Cc1ccccc1-c1cc(C(=O)Nc2sc(C)c(C)c2C(N)=O)c2ccccc2n1	-41	0	12	17*
COc1cccc(N2CCN(c3ncnc4c3cnn4-c3ccc(C)cc3C)CC2)c1	66*	-4	2	-11
O=C(C#Cc1cccc([N+](=O)[O-])c1)c1ccccc1	75*	-3	25	-10
O=C1[C@H]2[C@@H](C(=O)N1c1cccc3ccccc13)C1(C(=O)c3ccccc3C1=O)N1CCC[C@@H]21	0	-2	7	-2
COc1cc(C(=O)ON=C2C=C(C)C(=O)C(C)=C2)cc(OC)c1OC	·	-1	-10	·
COc1cc(/C=N/Nc2nc(Nc3ccc(C)cc3)nc(-n3nc(C)cc3C)n2)cc(OC)c1OC	47*	6	7	-1
Cc1c(Cc2ccc3c(c2)OCO3)sc(NC(=O)C(C)(C)C)c1C#N	-42	-1	-9	-2
Cc1ccccc1-n1c(O)c(/C=N/N2CCCCC2c2cccnc2)c(=O)[nH]c1=O (stereo unspecified)	·	-1	-9	·
COc1cc2c(cc1OC)-c1cc(Nc3ccc4c(c3)OCCO4)nc(=O)n1CC2	-51	-2	-12	20*
O=C(N/N=C/c1c[nH]c2ccccc12)c1[nH]c2ccc(Br)cc2c1-c1ccccc1	·	8.1*	13	·
CCOC(=O)c1ccccc1NC(=O)c1cccs1	0	0	-2	-5
CCOC(=O)c1cc(CC)sc1NC(=O)c1cc(OC)c(OC)c(OC)c1	-69	-1	-6	16*
O=C(Oc1cc(Cl)ccc1Cl)c1ccc(N2CCOCC2)c([N+](=O)[O-])c1	·	-1	5	·
CCCCn1c(SCC(=O)N2CCC(C)CC2)nc2cc(S(N)(=O)=O)ccc21	17	1	-3	-5
CCn1c(=O)cc(SCC(=O)Nc2cc(OC)c(OC)c(OC)c2)c2ccccc21	-48	-1	-1	20*
CC1(C)c2ccccc2N2CCC(=O)NC21/C=C/c1ccco1 (stereo unspecified)	0	6.1*	-5	-4
Cc1ccc(NC(=O)CCc2ccc(S(=O)(=O)NC3CCCCC3)cc2)cc1	-5	-2	14	-6
COc1ccc(CC(=O)Nc2cccc(-c3nnc(-c4ccccc4)o3)c2)cc1OC	56*	-1	12	-6
Cc1cc(C)n2nc(S(=O)(=O)N(C)c3ccccc3)nc2n1	-5	0	2	52*
SMILES	S1P2 blocker	GALR2 agonist	GALR2 blocker	S1P2 agonist
CC1(C)Cc2c(C#N)c(NCc3ccco3)nc(-c3ccco3)c2CO1	·	-2	4	·
Cc1cc(C(=O)O)c(=O)[nH]c1C	-13	0	-5	-6
CCC(c1nnc(SCC(=O)Nc2ccc(Cl)cc2C(F)(F)F)n1C1CCCCC1)N(C)C (stereo unspecified)	·	0	1	·
OC1(c2cccc(C(F)(F)F)c2)CCN(c2ncnc3c2[nH]c2ccc(F)cc23)CC1	49*	0	11	-16
CCn1ccnc1C(O)c1ccccc1OC (stereo unspecified)	-4	-1	4	-3
CCOC(=O)c1cc2ccc(OC(=O)c3ccco3)cc2oc1=O	-243	209*	-78	150*
COc1cc(-c2nnc(COC(=O)c3cc(C)nc4ccc(C)cc34)o2)cc(OC)c1OC	-37	0	-25	27*
O=C(CSc1nncn1-c1ccccc1)NCc1cccs1	-2	12*	-11	-3
O=C(COc1ccccc1-c1ccccc1)N/N=C/c1ccc2ccccc2c1	·	6.8*	12	·
CC(C)Nc1ncnc2c1cnn2-c1ccccc1	21	-2	9	-3
CCNc1nc(NC(C)(C)C)nc(N2CCCC2)n1	-23	0	13	0
CCN1/C(=C/c2ccc3ccccc3[n+]2CC)C=Cc2ccccc21	81*	0	24	-2
Cc1ccc2sc(NC(=O)c3ccc(N4C(=O)CCC4=O)cc3)nc2c1C	·	6.7*	-3	·
CCCC(=O)N1CCN(c2ccc(NC(=O)c3cc4ccccc4o3)cc2Cl)CC1	76*	-3	8	-6
CCCCCc1c(C)c(C#N)c2nc3ccccc3n2c1-n1ccnc1C	6	-1	-10	1
O=C(CCn1cnc2ccccc2c1=O)Nc1nc(-c2ccc(Br)cc2)cs1	·	7.9*	-5	·
CS(=O)(=O)c1nc(-c2ccccc2)cc(C(F)(F)F)n1	·	5	54*	·
CC/C(=N\NC(=O)c1ccc(-c2ccccc2)cc1)C12CC3CC(CC(C3)C1)C2	12	-2	-5	-2
COc1ccc(C(=O)c2sc3nc(-c4ccccc4)ccc3c2N)cc1OC	57*	0	20	-14
CCCCCCCCC[n+]1cccc2c3ccccc3ccc21	48*	0	2	-3
N#CCSc1nc2cc(C(=O)N3CCC(C(N)=O)CC3)ccc2c2nc3ccccc3n12	-23	0	-8	37*
Cc1ccccc1-c1nc(CN2CCC(C(=O)NCc3cccs3)CC2)c(C)o1	-4	-2	-2	-1
CCCOC(=O)C1C2C=C[C@]3(CN(CCc4ccccc4)C(=O)[C@H]13)O2 (stereo partly specified)	0	-2	3	-5
C/C(=N/NC(=O)CN1CCN(S(=O)(=O)c2ccc(Br)cc2)CC1)c1ccco1	·	1	-1	·
CCCn1c(C(=O)OC)cc2c1ccn2-c1ccc(F)cc1	7	5.6*	-17	-1
SMILES	S1P2 blocker	GALR2 agonist	GALR2 blocker	S1P2 agonist
CCc1nnc(NC(=O)[C@@H](NC(=O)c2cccc(S(=O)(=O)N(CC)CC)c2)C(C)C)s1	-3	-3	1	-2
Cc1cc(SCC(=O)c2cccs2)n2nc(C)c(-c3ccc(Cl)cc3)c2n1	·	-1	10	·
COc1ccccc1NS(=O)(=O)c1cc([N+](=O)[O-])ccc1N/N=C/c1c(C)[nH]c2ccccc12	69*	-5	9	-15
CS(=O)(=O)c1nc(-c2ccc(Br)cc2)cc(-c2ccccc2)c1C#N	2	-3	0	19*
Cc1ccccc1N(C(=O)Cc1c[nH]c2ccccc12)C(C(=O)NC1CCCCC1)c1ccco1 (stereo unspecified)	·	6.1*	17	·
c1ccc(N2N=C(c3cccs3)CC2c2ccco2)cc1 (stereo unspecified)	-49	57*	0	47*
NC(=O)CCNC(=O)c1ccc(Cl)cc1	25	-2	-8	44*
CCNC(=S)NN(c1ccccc1)c1ccccc1	-27	1	-8	1
COc1cc(N2CCCC2)c(OC)cc1/C=C(/C#N)c1ccc(F)cc1	32	-4	6	-6
O=C(COc1ccc2c(c1)CCC2)NCc1ccc(Cl)cc1	·	-1	-6	·
